Only some compounds are listed: those with a hit (about 21% of all), similar ones and a draw of the others.
Pf growth 48h: Primary qHTS for delayed death inhibitors of the malarial parasite plastid, 48 hour incubation; hit rate 5.9% among 310,000; Potency, µM (series often up to 28.7 µM), for inactives: at the top dose activity change, negative = inhibition, most hits filed as inhibitors; P. falciparum luciferase growth in erythrocytes, 48 h; note: potency is the fitted concentration of half-maximal effect; % is set by controls: 0 for no effect and ±100 for the full control effect
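Luminescence readout; reporter = integrated firefly luciferase in P. falciparum. RBC culture at 2% hematocrit, 0.1% parasitemia final, 37 C/5% CO2; decreased signal taken as growth inhibition.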
Cycloheximide cs: Cycloheximide Counterscreen for Small Molecule Inhibitors of Shiga Toxin. cell reporter, cycloheximide protein synthesis inhibition counterscreen. max response, %. hit rate 12% among 300,000; in the data active = max response mostly above about 13%, no sharp cut-off; inactive = mostly below about 14%; note: read at 38.3 µM for the half of the compounds with a filed dose; 0% is about no effect
AMA1 RON2 block: qHTS for Inhibitors of AMA1-RON; Towards Development of Antimalarial Drug Lead: Primary Screen. Plasmodium falciparum AMA1 (3D7) - RON2 peptide interaction. AlphaScreen AMA1-biotinylated RON2 peptide binding. Potency, µM (top dose mostly 58.2 µM), for the others: at the highest dose activity change, negative = inhibition, usual class: inhibitors. hit rate 0.2% among 360,000. AID 720542, 2013;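 note: potency is the fitted concentration of half-maximal effect; 0% = vehicle wells and -100% = peptide control; nearly all actives have a fitted effect of over 45% in size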
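AMA1 (3D7) with his tag at 25 nM final met compounds first, then biotinylated RON2 peptide at 25 nM; detection used donor plus acceptor beads, 10 µg/mL apiece, read by AlphaScreen after 30 min at room temperature.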
Pf growth 96h: Primary qHTS for delayed death inhibitors of the malarial parasite plastid, 96 hour incubation; P. falciparum luciferase reporter growth, 96 h; Potency, µM (highest dose often 28.7 µM), inactives show at the highest dose activity change, negative = inhibition, usual class: inhibitors; hit rate 6.9% among 320,000; AID 504834, 2011; note: potency is the fitted concentration of half-maximal effect; % is set by controls: 0 for no effect and ±100 for the full control effect
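Infected RBCs, 2% Hct / 0.05% parasitemia final; luciferase-reporter P. falciparum; cpd 96 h, 37 C, 5% CO2; luciferase detection reagent; luminescence.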
Shiga toxin inh: A qHTS for Small Molecule Inhibitors of Shiga Toxin; Vero cells, Shiga toxin protein synthesis inhibition reporter; inhibition, % at 38.7 µM; hit rate 9.2% among 290,000; AID 2315, 2010; in the data active = inhibition mostly above about 28%, no sharp cut-off; inactive = mostly below about 43%; note: 0% is about no effect
HCV inhibitor: qHTS Assay for Inhibitors of Hepatitis C Virus (HCV). hit rate 3.4% among 340,000. Huh7.5.1 HCVcc-Cre infection, luciferase reporter, 44 h. Potency, µM (doses to about 41.8 µM), inactives show at the top dose activity change, negative = inhibition, most hits filed as inhibitors. AID 651820, 2012; note: potency is the fitted concentration of half-maximal effect; % is set by controls: 0 for no effect and ±100 for the full control effect
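After 44 h co-culture of compound, cells and HCVcc-Cre (~0.5 moi), substrate is added for 15 min at room temperature and luciferase measured over 15 sec. Cells were seeded at 1,000/well and pre-cultured 4 h.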
Starred values were filed as active, the others as inactive; i = inactive; ? = inconclusive; . = no result given; + = active, no number; [ ] = dose if it differs, or a comment. Unless noted, calls come from the whole dose curve; as a rule, active = well fitted curve in the direction sought with a large enough effect; inconclusive = small, poorly fitted or top-dose-only effect, or another doubt; inactive = no such curve, though single readings can be large; an effect the other way counts as inactive or inconclusive.

SMILES	Pf growth 48h	Cycloheximide cs	AMA1 RON2 block	Pf growth 96h	Shiga toxin inh	HCV inhibitor
Cc1cc(C)n(-c2ncc(-c3ccccc3)nn2)n1	.	57.2*	-2.8%	?	90.4*	9.5%
CC(=O)c1c(C)[nH]c(C(=O)OCc2ccccc2F)c1C	222.9%	45.7*	-6.1%	207.9%	95.3*	17.8µM*
O=Nc1ccc(NOC(=O)c2ccccc2)cc1	62.2%	43.6*	10.9%	6.1%	47.5*	0.8%
Oc1ccc(-c2nc3ncccn3c2Nc2ccc3c(c2)OCO3)cc1	?	-3.7	-21.2%	-1.1%	-22.4	5.8%
Cc1ccc(C)c(OCc2cc(C(=O)N(C)Cc3nccs3)no2)c1	-4.4%	22.9*	1.5%	?	52.0*	-0.8%
CN1C(=O)[C@@](O)(c2cn(C)c3ccccc23)c2cc(Br)ccc21	.	.	-13.0%	.	.	.
O=C(CCNC(=O)c1ccccc1Cl)Nc1ccncc1	17.3%	-1.6	-6.0%	0.5%	-3.1	22.1%
COC(=O)C1CCN(C2CN(Cc3ccccc3)S(=O)(=O)C2)CC1 (centres undefined)	.	.	8.6%	.	.	.
CCOC(=O)/C(C#N)=C\c1cc(C)n(-c2ccccc2)c1C	110.5%	55.1*	3.5%	312.9%	82.1*	?
CCOC(=O)[C@@H](N)CS	-13.4%	.	.	-4.7%	.	.
CCOc1ccc(S(=O)(=O)n2cnc3cc(C)c(C)cc32)cc1	3.1%	-2.1	14.9%	7.7%	-3.5	10µM*
O=C(/C=C/Nc1ccccc1)c1ccc(Cl)cc1Cl	257.0%	41.7*	-0.9%	271.1%	97.5*	-12.8%
COc1cc(-c2nc(-c3ccc(-c4ccccc4)nc3OC)no2)cc(OC)c1OC	21.5%	-1.5	.	-28.0%	-3.9	.
O=C(Cc1ccccc1)N1CCc2ccccc21	.	27.4*	6.7%	44.6%	40.3*	10.5%
COc1cc(C(=O)N/N=C/c2ccc(OC(=O)c3cccc(C)c3)c(OC)c2)ccc1O	10.8%	-2.4	15.7%	?	-20.1	-2.3%
Nc1ccccc1Oc1ccc2ccccc2c1	25.5%	14.2	-3.6%	?	42.5*	?
O=C(NCCc1ccco1)C(=O)NCC1OCCCN1S(=O)(=O)c1ccccc1 (centres undefined)	?	-0.3	-14.2%	?	-7.7	9.9%
CC1(C(=O)NS(=O)(=O)c2ccc(Cl)cc2)CCN1C(=O)c1ccco1 (centres undefined)	.	.	-0.5%	.	.	.
CCn1c(C)cc(/C=C2\C(=O)NC(=O)N(c3ccccc3C)C2=O)c1C	-0.6%	-1.4	4.9%	0.0%	-9.9	10.0%
COC(=O)c1cc(-c2c(-c3cc(OC)c(OC)c(OC)c3)noc2C)cc([N+](=O)[O-])c1	56.7%	1.0	-13.8%	-19.7%	17.2	-11.9%
NC(=O)c1ccsc1NC(=O)c1ccc(N2CCCC2=O)cc1	198.5%	21.9	-7.6%	i	21.9	-25.3%
O=c1c2c(-c3cccc([N+](=O)[O-])c3)ccnc2[nH]n1-c1ccccc1	13.5%	-1.1	0.0%	0.1%	-5.2	21.2%
O=c1c(-c2ccc(Cl)cc2)coc2c(CN3CCCCC3)c(O)ccc12	2.94µM*	5.4	2.9%	-25.6%	16.8	11.5%
Cc1ccc(C)c(S(=O)(=O)Nc2nc(C)c(C(=O)Nc3ccccc3)s2)c1	?	10.3	-6.4%	0.657µM*	-4.0	7.7%
CCOC(=O)c1cc(NC(=O)N2CCCc3ccccc32)c(C)nc1C	51.1%	20.4*	-3.1%	24.6%	43.2	-3.0%
SMILES	Pf growth 48h	Cycloheximide cs	AMA1 RON2 block	Pf growth 96h	Shiga toxin inh	HCV inhibitor
CSC(=NC#N)N1CCN(c2ccc([N+](=O)[O-])cc2)CC1	?	5.9	3.3%	-17.1%	17.8	?
Cc1ccc(N2C(=O)NC(=O)/C(=C\C=C\c3ccco3)C2=O)cc1	9.2%	61.0*	-14.4%	33.0%	56.3*	?
O=C(Oc1ccc(-c2nnco2)cc1)c1cc(S(=O)(=O)N2CCOCC2)ccc1F	.	.	11.0%	.	.	.
O=C(NC1CCCCC1)N(Cc1nc2ccccc2c(=O)[nH]1)C1CCCCC1	?	25.0*	-20.3%	-4.7%	65.2*	-9.0%
O=C(CCn1cccc1)N1CCc2ccccc21	16.3%	53.2*	-5.6%	87.0%	16.7	3.5%
Nc1ccc(-c2nc3c(Cl)c(N)ccc3[nH]2)cc1	23.3%	15.4	-13.5%	?	78.2*	1.3%
Cc1sc2ncnc(SCC(=O)NC(=O)c3cccn3C)c2c1C	-0.4%	1.3	21.7%	20.6%	-4.6	?
COc1ccc(NC(=O)/C=C/c2cc(Br)ccc2OC)cc1	-5.3%	6.6	33.3%	18.1%	-20.2	?
COc1ccc(C(=O)N/C(=C/c2cccs2)C(=O)NC(C)(C)C)cc1OC	-15.8%	1.4	39.6%	0.7%	-15.4	-10.1%
Cc1ccc(CSCC(=O)NCCc2ccccc2)cc1	22.2%	17.7*	-4.1%	-16.5%	84.8	-20.6%
CSCCC(C(=O)Nc1c(C)cccc1C)N1CCC(Cc2ccccc2)CC1 (centres undefined)	.	.	-12.7%	.	.	.
C[C@H](CO)N1C[C@H](C)[C@@H](CN(C)C(=O)c2cc(-c3ccccc3)on2)OCc2cn(nn2)CCCC1=O	.	.	-0.2%	.	.	.
O=C(Nc1cccc(Cl)c1)c1cnc[nH]1	110.9%	54.5*	66.0%	8.2%	74.7*	17.6%
CSc1ccccc1NC(=O)c1noc2c1CCC2	13.1µM*	38.0*	-8.4%	.	99.7*	?
C[n+]1cccc(O)c1SCc1ccccc1	?	.	133.6%	47.5%	.	-0.9%
Cc1ccc(C)c(NC(=S)N(C)C)c1	13.6%	-1.9	-10.3%	-0.6%	1.5	-12.6%
CC(=O)C1=NN(c2ccccc2)C2(S1)S/C(=C\c1ccccc1)C(=O)N2c1ccccc1 (centres undefined)	11.7µM*	4.7	-16.4%	.	-6.8	?
COc1cc(C2SCC(=O)N2Cc2ccccc2)cc(OC)c1OC (centres undefined)	-0.5%	-1.7	-0.3%	21.6%	-5.6	6.2%
